High-throughput results (PubChem BioAssay)
Shown is part of a subset that was picked to be rich in hits.
IL1B secr inh – qHTS for Inhibitors of Inflammasome Signaling: IL-1-beta AlphaLISA Primary Screen; THP-1 LPS/ATP IL-1B secretion, AlphaLISA, 16 h; hits give low values; activity change, % at 57.5 µM; 4.7% of 360,000 active; AID 743279, 2014; in the data active means activity change below about -50%; inconclusive means mostly about -30% to -49%
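Secreted IL-1B measured by AlphaLISA bead assay after 16 h compound exposure of THP-1 cells; compounds (final up to 57.5 uM) added 1 h before LPS (250 ng/mL) and ATP (1.25 mM) stimulation; lower signal means less secretion.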
ALOX12 inh – Primary qHTS assay for inhibitors of human arachidonate 12S-lipoxygenase (ALOX12): Round 2; Polyunsaturated fatty acid lipoxygenase ALOX12 (Homo sapiens), P18054; purified 12hLO, xylenol orange hydroperoxide absorbance; 1.1% of 580,000 active; AID 1671190, 2021; Potency, µM (series often up to 108 µM), without a hit: at the highest dose activity change, negative = inhibition, hits mostly inhibitors; further: potency means the concentration at half of the fitted maximal effect
Target sequence (P18054 whole entry, looked up): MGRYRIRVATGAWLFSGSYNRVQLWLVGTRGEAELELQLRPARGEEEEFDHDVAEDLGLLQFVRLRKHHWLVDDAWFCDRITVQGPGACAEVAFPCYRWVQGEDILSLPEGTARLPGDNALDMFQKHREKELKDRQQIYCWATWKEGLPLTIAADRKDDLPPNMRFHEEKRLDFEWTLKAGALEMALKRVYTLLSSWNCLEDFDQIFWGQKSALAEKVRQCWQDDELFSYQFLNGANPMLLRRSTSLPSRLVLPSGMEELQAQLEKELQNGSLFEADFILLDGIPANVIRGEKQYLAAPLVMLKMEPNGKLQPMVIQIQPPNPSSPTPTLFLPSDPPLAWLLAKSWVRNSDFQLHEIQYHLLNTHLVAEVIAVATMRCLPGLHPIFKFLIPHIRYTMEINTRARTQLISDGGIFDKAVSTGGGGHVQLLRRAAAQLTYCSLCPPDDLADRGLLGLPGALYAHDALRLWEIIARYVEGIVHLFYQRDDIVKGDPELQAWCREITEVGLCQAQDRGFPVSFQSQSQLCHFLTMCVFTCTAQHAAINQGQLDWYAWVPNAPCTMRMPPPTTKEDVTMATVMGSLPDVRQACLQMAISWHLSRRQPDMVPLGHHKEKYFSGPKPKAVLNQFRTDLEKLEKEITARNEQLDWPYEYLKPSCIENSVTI
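Hydroperoxide product was detected by ferrous iron/xylenol orange as the 573 to 405 nm absorbance ratio. Arachidonic acid at 40 uM (final) was turned over for 30 min at room temperature by 150 nM human 12hLO, pH 7.0 Hepes buffer, after 15 min compound preincubation.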
HT1080 IDH1KD tx – qHTS for induction of synthetic lethality in tumor cells producing 2HG: qHTS for the HT-1080-IDH1KD cell line | HT-1080 IDH1 knockdown viability, ATP luminescence, 48 h | Potency, µM (titrated, usually from 46.1 µM), without a hit: at the highest dose activity, negative = toxicity, actives largely listed as cytotoxic | 2% of 360,000 active | AID 686971, 2013;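 further: potency means the concentration at half of the fitted maximal effect; 0% = DMSO wells and -100% = cell-free medium wells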
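Cytotoxicity counter-line: IDH1KD HT-1080, 48 h, CellTiter-Glo. Curves classed by r2, magnitude and activity.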
DT40 TDP1 CPT – qHTS for Inhibitors of human tyrosyl-DNA phosphodiesterase 1 (TDP1): qHTS in cells in presence of CPT | chicken DT40 Tdp1-/-;hTDP1 cells + 20 nM CPT, ATP luminescence, 48 h | Potency, µM (top dose mostly 46.2 µM), for inactives: top-dose activity change, negative = growth inhibition, hits mostly inhibitors | 12% of 420,000 active | AID 686979, 2013; further: potency means the concentration at half of the fitted maximal effect; nearly all actives have a fitted effect of over 55% in size
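Chicken DT40 Tdp1-/- cells complemented with human TDP1, 400 cells/well, exposed to compounds plus 20 nM camptothecin for at least 48 h at 37 C; viability read as ATP content by CellTiter-Glo luminescence.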
DT40 TDP1 no CPT – qHTS for Inhibitors of human tyrosyl-DNA phosphodiesterase 1 (TDP1): qHTS in cells in absence of CPT; DT40 Tdp1-/- hTDP1 cells, no CPT, ATP luminescence, 48 h; Potency, µM (doses to about 46.2 µM), without a hit: at the highest dose activity change, negative = growth inhibition, hits mostly inhibitors; 15% of 420,000 active; AID 686978, 2013; further: potency means the concentration at half of the fitted maximal effect; nearly all actives have a fitted effect of over 55% in size
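Compound effects on proliferation are scored in DT40 Tdp1-/-;hTDP1 cells in the absence of CPT. ATP levels (CellTiter-Glo luminescence) are recorded after a ≥48 hr, 37 °C incubation.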
HT1080NT lethal – qHTS for induction of synthetic lethality in tumor cells producing 2HG: qHTS for the HT-1080-NT fibrosarcoma cell line; HT-1080-NT fibrosarcoma viability, CellTiter-Glo ATP luminescence, 48 h; AID 686970, 2013; Potency, µM (highest dose often 46.1 µM), for the others: top-dose activity, negative = less viability, usual class: cytotoxic; 1.6% of 360,000 active;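 further: NT is the 2HG producing partner of a matched IDH1 knockdown line; potency means the concentration at half of the fitted maximal effect; 0% = DMSO-treated cells and -100% = media-only wells without cells; nearly all actives have a fitted effect of over 55% in size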
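Fibrosarcoma NT cells, 750 per well in 5% FBS RPMI, were exposed to compound for 48 hours. Viability: CellTiter-Glo luminescence.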
* hit, by the source's call; ? = inconclusive; / = no result given; [ ] = another dose, or the depositor's remark. Unless noted, the call rests on the fitted dose curve; in most records, active means well fitted curve in the direction sought with a large enough effect; inconclusive means small, poorly fitted or top-dose-only effect, or another doubt; inactive means no such curve, though single readings can be large; an effect the other way counts as inactive or inconclusive. Unless noted, on the % scale 0 is the no-effect control and ±100 the full control effect.

SMILES	IL1B secr inh	ALOX12 inh	HT1080 IDH1KD tx	DT40 TDP1 CPT	DT40 TDP1 no CPT	HT1080NT lethal
Oc1ccc(-c2csc(Nc3cccc4ccccc34)n2)cc1O	5	13µM*	-4%	0.92µM*	8.2µM*	-12%
O=S(=O)(Nc1cccc(C(F)(F)F)c1)c1ccc(-c2cnc(C3CC3)o2)cc1	/	?	/	3.7µM*	2.6µM*	/
O=C(CCCN1C(=O)NC2(CCCC2)C1=O)N1CCC(c2nc3ccccc3o2)CC1	/	-3%	/	/	/	/
O=C(NC(=S)Nc1cc([N+](=O)[O-])ccc1O)C1CC1	11	0%	-5%	-15%	-4%	27%
Cc1cccc(N/C(N)=N/c2nc(C(F)(F)F)cc(C(F)(F)F)n2)c1	4	-4%	12%	0%	5%	17%
CC(C)C1C(=O)N(Cc2cn(CCC3OCCO3)nn2)CCS(=O)(=O)N1Cc1ccc(-c2ccc(F)cc2)cc1 (stereo not given)	-4	3%	-22%	?	?	-18%
CN1C(=O)C2(c3ccccc31)N(C)CC(c1ccccc1)C21SC(=S)N(Cc2ccco2)C1=O (stereo not given)	0	20%	4%	?	9.2µM*	6%
Cc1ccc(S(=O)(=O)CC(O)COc2ccc(F)cc2Cl)c(C)c1 (stereo not given)	-145*	0%	-10%	-9%	-14%	1%
Cc1cccc(CCN2C(Nc3ccccc3)=NC[C@@H]2CC(C)C)c1	-54*	23%	-28%	18µM*	21µM*	?
CCCC[C@@H](CNC)NC[C@H](NCCCCC1CCCCC1)C(C)C	?	20%	?	6.5µM*	5.2µM*	?
COc1ccc(CN2CC(c3nc(Cc4cccnc4)no3)C2)c(OC)c1	/	39%	/	/	/	/
COc1ccc(C(=O)NC(=S)N(Cc2ccccc2)Cc2ccccc2)cc1	-1	35µM*	-2%	16µM*	9.2µM*	-22%
CCN(c1ccccc1)S(=O)(=O)c1ccc(OC)c(NC(=O)CN2C(=O)NC(C)(C)C2=O)c1	-5	161%	8%	-14%	-1%	1%
COc1ccccc1Nc1nn2c(=O)c3ccc(C(=O)NCc4ccc(F)cc4)cc3nc2s1	/	?	/	3.7µM*	2.3µM*	/
Cc1c(-c2ccccc2)nc2ccccc2c1-c1ccccc1	/	-24%	/	/	/	/
O=C(N/N=C/c1ccc(O)c(O)c1)NC12CC3CC(CC(C3)C1)C2	-82*	0%	?	12µM*	15µM*	-4%
OC[C@@H]1CN(Cc2ccccn2)C[C@H]1c1nc(-c2cccnc2)no1	/	126%	/	/	/	/
CCn1c(N2CCN(S(=O)(=O)c3ccccc3C(F)(F)F)CC2)nc2ccccc21	-52*	?	-26%	?	16µM*	?
OCc1nc2ccccc2n1CC(O)COc1ccccc1F (stereo not given)	/	7%	/	/	/	/
C=CCN1C(=O)COc2ccc(NC(=O)c3cc(=O)c4cc(C)cc(C)c4o3)cc21	/	28%	/	/	/	/
O=C(CCCCn1c(=O)c2ccccc2n(Cc2cccc(Cl)c2)c1=O)NCc1ccc2c(c1)OCO2	/	-13%	/	?	12µM*	/
CC1(c2cccc(Br)c2)NC(=O)N(CC(=O)NC2CCCCC2)C1=O (stereo not given)	14	?	-1%	-1%	0%	-1%
CCOc1ccc(CN=C(N)N=C(N)N)cc1Cl	-21	15%	-23%	12µM*	5.8µM*	-29%
COc1ccc(CCNC(=O)C(=O)NCC2OCCN2S(=O)(=O)c2ccc(Cl)cc2)cc1OC (stereo not given)	6	-1%	-11%	?	18µM*	-1%
O=C(CCN1C(=O)/C(=C/c2ccco2)SC1=S)Nc1ccc(O)cc1C(=O)O	1	?	-3%	-7%	-9%	0%
SMILES	IL1B secr inh	ALOX12 inh	HT1080 IDH1KD tx	DT40 TDP1 CPT	DT40 TDP1 no CPT	HT1080NT lethal
Cc1ccc(Nc2nc(N)nc(N)c2N=O)cc1C	-14	/	-9%	?	?	-2%
O=c1c(Cl)c(Cl)cnn1-c1ccccc1	-99*	-3%	4.6µM*	2.9µM*	3.3µM*	4.1µM*
CCC1(C)COC2(OC1)C(=O)Nc1ccccc12 (stereo not given)	-51*	-20%	-3%	-3%	-19%	0%
O=C1CCCN1CCC1CCN(C2CC(=O)N(c3ccc(F)cc3)C2=O)CC1 (stereo not given)	20	-5%	-30%	18µM*	21µM*	2%
CCCNC(=O)N1CCC(c2noc(-c3ccccn3)n2)C1 (stereo not given)	/	47%	/	/	/	/
CC(C)N1C(=O)C(CC(=O)O)=C2CCCCC21 (stereo not given)	/	0%	/	/	/	/
Cc1cc(-n2c(C)nc3ccccc3c2=O)ccc1NC(=O)C(F)(F)F	/	-17%	/	?	?	/
Clc1cccc(OCCCN2CCCC2)c1Cl	-13	-17%	-13%	-25%	?	0%
CCc1ccccc1NC(=O)c1ccc(-n2c(C)ccc2C)cc1	-83*	0%	?	?	?	?
Cc1ccc(-c2cn(-c3cccc(Cl)c3)c(S(=O)(=O)CC(=O)Nc3cccc(C)c3)n2)cc1	/	-27%	/	16µM*	?	/
CC1=NN(C(=O)c2ccccc2Cl)C(O)(c2cccnc2)C1 (stereo not given)	-7	42%	7%	?	5.8µM*	12%
CC1CCN(S(=O)(=O)c2cnc(Cl)c(Br)c2)CC1	-65*	2%	14%	-16%	-24%	2%
O=C1CN(Cc2ccc(-c3cncnc3)cc2)CCN1c1nccc(Cl)n1	/	88%	/	/	/	/
Cc1ccc(OCCCCn2cnc3ccccc32)cc1	-19	?	-9%	16µM*	21µM*	6%
O=C([C@@H]1C[C@H](Oc2ccccc2)CN1S(=O)(=O)Cc1ccccc1)N1CCOCC1	/	39%	/	/	/	/
